Test results taken from PubChem BioAssay AID1626 (SRMLSC, 2009).
Out of some 220,000 compounds screened, about 2,000 (0.91%) were called active. Inconclusive results (about 2%) are left out. The list is a sample of the results. Entries with a potency or affinity are not part of this list. A number with no mark means an inactive call. Rule as the data show it: inconclusive = inhibition above about 80% without an active follow-up result; inactive = below that; test concentration not stated here.

Test: M. tuberculosis H37Rv growth inhibitors, H37Rv strain (AID 1626);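 also: bacteria incubated seven days before Alamar blue readout; 0% = bacteria only wells and 100% = bacteria with antibiotic wells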
Conditions: stronger effect = higher value, concentration not given here

Row | Structure (SMILES) | inhibition [%]
1 | C=CCn1c(=O)c2ccccc2n2c(SCC(=O)c3ccccc3)nnc12 | 6.67
2 | CCN(CC)CCOc1ccc(/C(=C(/Cl)c2ccccc2)c2ccccc2)cc1 | 41
3 | CN(C)CCOc1ccc(/C(=C(/CCCl)c2ccccc2)c2ccccc2)cc1 | 59.6
4 | CCCC(=O)Nc1ccc(C(=O)n2nnc3ccccc32)cc1 | -6.7
5 | COc1ccccc1N1CCN(c2cc(=O)n(Cc3ccc(F)cc3)c(=O)[nH]2)CC1 | 12.4
6 | O=S(=O)(c1cccs1)N1CCN(c2ccc(O)cc2)CC1 | -12.2
7 | Cc1ccc(CN(Cc2ccco2)C(=S)NCC(=O)NC2CC2)cc1 | 5.98
8 | Cc1nc2ccc(NC(=O)c3ccc4ccccc4n3)cc2s1 | -4.06
9 | CCOc1ccccc1C(=O)Nc1nnc(CC)s1 | -4.9
10 | CCc1nnc(NC(=O)c2cc(C)nc3ccccc23)s1 | -1.08
11 | Cc1sc(NC(=O)c2cc3ccccc3oc2=O)c(C(=O)OC(C)C)c1-c1ccccc1 | -5.1
12 | CCOC(=O)c1c(-c2ccccc2)csc1NC(=S)NC | 18.6
13 | CCc1nnc(NC(=O)c2ccc(OC)cc2)s1 | 2.91
14 | O=C(Nc1ccccc1)c1ccc2ccccc2n1 | 8.34
15 | CCc1nnc(NS(=O)(=O)c2ccc(NC(=O)c3cc4ccccc4oc3=O)cc2)s1 | 61.4
16 | CN(C)CCCN(Cc1ccccc1)C(=S)Nc1ccc(OC(F)F)cc1 | 4.19
17 | Cc1cc(C)n(-c2nc3ccccc3nc2Nc2ccc3c(c2)OCO3)n1 | 13.5
18 | Cc1cccc(NC(=S)NCc2cccs2)c1C | 9.19
19 | Cc1ccnc(NS(=O)(=O)c2ccc(Cl)nc2)c1 | -4.15
20 | CCNC(=S)/N=C(/Nc1ccc(OC)cc1)Nc1nc(C)cc(C)n1 | -8.72
21 | CCC(CC)c1nnc(NC(=O)c2cc(-c3ccccc3)nc3ccccc23)s1 | 65.7
22 | CCC(CC)c1nnc(NC(=O)c2ccco2)s1 | -8.07

Row | Structure (SMILES) | inhibition [%]
23 | CCSc1nnc(NC(=O)c2cccc3ccccc23)s1 | 3.82
24 | CCc1nnc(NC(=O)c2ccncc2)s1 | -7.55
25 | CCc1nnc(NC(=O)c2c(OC)cccc2OC)s1 | -2.43
26 | CCSc1nnc(NC(=O)c2ccccc2)s1 | 0.13
27 | O=C(CSC1=NCCN1)NC12CC3CC(CC(C3)C1)C2 | -6.99
28 | CCN(CC)S(=O)(=O)c1cc([N+](=O)[O-])ccc1N=Nc1c(O)[nH]c2ccccc12 | 0.25
29 | COc1cccc(/C=N/NC(=S)Nc2cccnc2)c1 | 3.92
30 | Cc1nnc(SCC(=O)N2CCC(Cc3ccccc3)CC2)n(N)c1=O | 7
31 | COc1ccc(C2Nc3ccccc3C(=O)N2NC(=O)c2ccccc2)cc1OC (centres undefined) | 2.58
32 | COc1cccc(NC(=O)CN(C)CC(=O)Nc2ccc(Cl)cc2[N+](=O)[O-])c1 | 7.39
33 | COCCNc1cc(C)nc2cc(-c3ccc(C)cc3)nn12 | -4.32
34 | Cc1cc(NCCCn2ccnc2)n2nc(-c3ccc(F)cc3)cc2n1 | -4.87
35 | Cc1cccc(-c2cc3nc(C)cc(NCCCN(C)C)n3n2)c1 | -0.01
36 | Cc1cc(NCCN2CCOCC2)n2nc(C)c(-c3ccc(Cl)cc3)c2n1 | 17.9
37 | Cc1cccc(-c2cc3nc(C)cc(NCCCn4ccnc4)n3n2)c1 | 5.02
38 | Cc1cc(NCCCn2ccnc2)n2nc(C)c(-c3ccccc3)c2n1 | -2.71
39 | CCC(=O)Nc1ccccc1C(=O)OCc1ccc(C(=O)c2ccccc2)cc1 | 27.4
40 | Nn1c(SCC(=O)N2CCOCC2)nnc1C1CC1 | -3.01
41 | CCOC(=O)c1cc(N)cc([N+](=O)[O-])c1 | 5.48
42 | Cc1cccc(C)c1NC(=S)N1CCCN(C)CC1 | -1.16
43 | CCC(CC)C(=O)N1CCCC(c2nc(-c3cccs3)no2)C1 (centres undefined) | 10
44 | CC1(OC(=O)CCc2ccccc2)C(=O)C=C2C=C3CCCN3C=C2C1=O (centres undefined) | 6.27

Row | Structure (SMILES) | inhibition [%]
45 | C/C(Cl)=C/Cn1c(SCC(C)C)nc2c1c(=O)[nH]c(=O)n2C | 3.03
46 | COc1cccc(NC(=O)N2CCOCC2)c1 | -7.85
47 | O=C(Oc1ccc(-c2cnc3ccccc3n2)cc1)c1cccc([N+](=O)[O-])c1 | 24
48 | O=C(Oc1ccc(-c2cnc3ccccc3n2)cc1)c1cc([N+](=O)[O-])ccc1Cl | 71.7
49 | O=C(Nc1cccc(-c2cnc3ccccc3n2)c1)c1ccco1 | -2.67
50 | O=C(Oc1ccc(-c2cnc3ccccc3n2)cc1)c1ccco1 | 7.39
51 | COc1ccc(OC)c(-c2cc(C(=O)Nc3c(C)nn(Cc4ccccc4C)c3C)no2)c1 | 72.8
52 | Cc1ccccc1NC(=O)CN1C(=S)NC(C)(C)CC1C (centres undefined) | 2.34
53 | CSc1nnnn1-c1ccc(Cl)cc1 | -2.8
54 | Cc1sc2ncnc(Sc3nnnn3-c3ccc(Cl)cc3)c2c1C | -0.98
55 | Cc1ccc(-n2cccc2C(=O)NS(=O)(=O)c2ccc(C)cc2)cc1 | -6.02
56 | CCc1ccc(OCC(=O)O/N=C(\N)c2ccccn2)cc1 | 8.77
57 | O=C(CSc1nc(-c2ccccc2)c(-c2ccccc2)[nH]1)NCC1CCCO1 (centres undefined) | -3.58
58 | N#CC1=C(S)N(c2ccccc2)C(c2ccc(-c3cc(Cl)ccc3Cl)o2)NC1=O (centres undefined) | 9.36
59 | N#CC1=C(S)N(c2ccccc2)C(c2ccc(-c3cccc(Cl)c3)o2)NC1=O (centres undefined) | 4.44
60 | C/C=C/c1ccc(OCCCCNCc2ccco2)c(OC)c1 | -4.41
61 | CCCN(CCC)C(=O)CC(c1ccccc1)c1ccc(C)cc1O (centres undefined) | 2.31
62 | CCN(CC(=O)NCCC1=CCCCC1)S(=O)(=O)c1ccccc1 | -1.16
63 | COc1cccc(N2CCN(C(=O)c3ccc4nc(N5CCCCC5)sc4c3)CC2)c1 | 5.19
64 | CCOC(=O)N1CCN(C(=O)c2ccc3nc(N4CCCCC4)sc3c2)CC1 | -6.19
